Measured values: PubChem BioAssay AID2557 (NMMLSC, 2010)
Several values for one entry are separate records, joined by “and”; a condition that tells them apart may be missing. Identical values can stand only once. Out of some 330,000 compounds screened, about 650 (0.2%) were called active. No stated cut-off is given here; in the data, active means inhibition above about 50%; inactive means the rest. Many of the other results were omitted from the sample, so actives are more common in it than they were. Where a structure was tested more than once in an assay, its records may differ in their call.

target: Integrin alpha-4 (Homo sapiens) (UniProt P13612); test: inhibition in human VLA-4 binding assay, primary screen, VLA-4 allosteric modulator project, MLPCN library, flow cytometry, VLA-4 expressing cells (AID 2557); conditions: ligand binding flow cytometry, stronger effect = higher value, about 7 µM as worked out from the volumes in the protocol
Sequence (P13612 whole entry, looked up): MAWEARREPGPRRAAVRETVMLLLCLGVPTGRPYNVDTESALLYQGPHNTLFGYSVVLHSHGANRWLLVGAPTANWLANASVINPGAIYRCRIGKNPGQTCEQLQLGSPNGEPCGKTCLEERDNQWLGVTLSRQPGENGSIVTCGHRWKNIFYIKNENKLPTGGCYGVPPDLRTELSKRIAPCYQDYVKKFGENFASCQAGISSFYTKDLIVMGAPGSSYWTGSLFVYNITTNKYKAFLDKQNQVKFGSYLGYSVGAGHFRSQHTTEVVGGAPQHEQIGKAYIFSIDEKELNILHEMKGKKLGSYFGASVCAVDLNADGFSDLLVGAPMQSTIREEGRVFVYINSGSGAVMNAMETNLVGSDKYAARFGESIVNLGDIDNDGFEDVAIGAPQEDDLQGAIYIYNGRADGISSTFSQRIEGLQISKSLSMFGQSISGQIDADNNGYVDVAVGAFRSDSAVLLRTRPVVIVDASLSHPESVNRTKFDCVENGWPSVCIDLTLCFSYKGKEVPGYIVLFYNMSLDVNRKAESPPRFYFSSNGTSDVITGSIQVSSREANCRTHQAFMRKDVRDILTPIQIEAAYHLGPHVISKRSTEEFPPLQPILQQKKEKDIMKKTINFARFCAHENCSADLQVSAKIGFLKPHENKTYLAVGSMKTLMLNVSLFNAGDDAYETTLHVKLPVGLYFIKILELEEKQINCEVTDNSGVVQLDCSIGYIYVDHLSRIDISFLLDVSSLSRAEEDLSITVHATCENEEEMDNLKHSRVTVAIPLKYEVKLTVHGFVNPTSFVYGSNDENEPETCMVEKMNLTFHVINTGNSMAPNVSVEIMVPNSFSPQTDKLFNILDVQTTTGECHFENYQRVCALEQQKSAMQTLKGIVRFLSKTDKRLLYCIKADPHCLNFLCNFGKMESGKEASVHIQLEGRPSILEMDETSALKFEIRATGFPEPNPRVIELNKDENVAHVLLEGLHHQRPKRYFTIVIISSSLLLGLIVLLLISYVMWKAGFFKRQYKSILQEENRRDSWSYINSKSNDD

inhibition, 5.73% (inactive) and 56.2% (active):
CC1(C)SC2C(NC(=O)COc3ccccc3)C(=O)N2C1C(=O)O (stereo unspecified)

inhibition, inactive:
N#CCC(=O)NC1CCC(CC2CCC(NC(=O)CC#N)CC2)CC1 (stereo unspecified) -12%
Cc1cc(C)nc(/N=C2\NC(=O)CC(C(=O)O)N2c2ccc(Cl)cc2Cl)n1 (stereo unspecified) -2.34%
Brc1cc(Br)c(Oc2cc(Br)c(Br)cc2Br)cc1Br 11.2%
Cc1c(NC(=O)c2c([N+](=O)[O-])cnn2C)c(=O)n(-c2ccccc2)n1C 17.6%
Cc1ccc(CN2CCN(Cc3ccc4ncccc4c3)CC2CCO)cc1 (stereo unspecified) 7.01%
Cn1c(=NC(=O)c2ccc3c(c2)OCCO3)sc2cc(S(C)(=O)=O)ccc21 4.69%
COc1ccccc1NC(=O)c1cc(Cl)nc2ccccc12 7.01%
CCOC(=O)NC(=O)CSc1nnc(SCCC(=O)O)s1 -3.59%
FC(F)Oc1ccccc1NC(=S)Nc1cccc(Cl)c1Cl 21.2%
Cc1nn(Cc2ccc(F)cc2)c(C)c1NC(=O)c1cccnc1Cl 12.2%
COc1cccc(CCNC(=O)c2cccc(NC(=O)C3=C(C)OCCS3)c2)c1 4.07%
CCCCn1c(N)c(N(CCC(C)C)C(=O)COC(=O)c2cccnc2OCC)c(=O)[nH]c1=O -4.24%
O=C(NC(=S)Nc1ccccc1C(=O)O)c1ccc(-c2ccc(Br)cc2)o1 -8.29%
Cc1ccccc1OC(=O)Cn1c(C(F)(F)F)nc2ccccc21 7.11%
CN(C(=O)COC(=O)Cn1cnc2c1c(=O)n(C)c(=O)n2C)C1(C#N)CCCCC1 0%
O=C(Nc1ccccc1Cl)NC1(C(=O)N2CCOCC2)CCCCC1 10.7%
Nc1nc(SCC(=O)NNc2c(Cl)cc(Cl)cc2Cl)n[nH]1 -17.3%
OCC1(CCOc2ccccc2)CCN(Cc2cn[nH]c2-c2ccccc2)CC1 0.87%
CCN(CC(=O)Nc1c(F)cccc1F)C(=O)c1ccc(-c2ccccc2)cc1 -6.8%
COCCOC(=O)C1=C(C)NC(=O)NC1c1ccc(Cl)cc1 (stereo unspecified) 0.04%
Fc1cc(Br)ccc1NC(=S)Nc1cccnc1 12.9%
CC(C)C[C@@H](CO)N1CCN(Cc2ccc(O)cc2)CCC1=O 25.2%
COc1ccc(-n2ncc3c2CC(C)(C)CC3NC(=O)CCc2c(C)nn(C)c2C)cc1 (stereo unspecified) 4.43%
Cc1ccc(-c2cc(N)on2)cc1 19.5%
O=C(CCS(=O)(=O)c1ccc(Br)cc1)NCCc1ccc(Cl)cc1 -4%
Cc1cc(C)cc(NC(=O)COC(=O)c2cc(C)oc2C)c1 3.64%
Cc1c(C=O)c2ccccn2c1C(=O)c1ccncc1 11.9%
COc1cc(OC)cc(C(=O)NCC(=O)N2CCCCCCC2)c1 2.18%
CNC1(c2nnnn2-c2c(C)cccc2C)CCOC(C)(C)C1 (stereo unspecified) -0.18%
CCOC(=O)c1ccc(NC(=O)c2ccc(NC(=O)C3CCCO3)cc2)cc1 (stereo unspecified) 6.76%
Cc1nnc(SCC(=O)Nn2cnnc2)s1 -1.38%
Cc1cc(C(=O)NNS(=O)(=O)c2ccccc2C(F)(F)F)nn1C(C)(C)C 2.36%
COC(=O)c1ccc(CN(c2ccccc2OC)S(=O)(=O)c2cccs2)o1 12.4%
COc1ccccc1/C=C/C(=O)OCC(=O)NC1CCCCCC1 9.38%
CCOC(=O)c1sc(C)c2c1NC(C)(c1cccc3ccccc13)NC2=O (stereo unspecified) -0.92%
CC(=O)NC12CC3CC(C1)CC(C(=O)N1CCN(C(=O)c4ccco4)CC1)(C3)C2 6.83%
O=C(NCc1nnc(SCC(=O)N2CCC(Cc3ccccc3)CC2)o1)c1ccco1 -6.21%
CCn1c(C)nc2cc(C(=O)NNS(=O)(=O)c3ccc(C)cc3C)ccc21 1.05%
O=c1[nH]nc(SCCS(=O)(=O)c2ccc(F)cc2)n1-c1ccccc1C(F)(F)F 3.05%
O=C(COC(=O)c1ccco1)NCc1ccc(Cl)cc1 5.08%
Cc1ccc(N(C(=O)CNC(=O)c2ccco2)C(C(=O)NC2CCCC2)c2ccncc2)cc1 (stereo unspecified) -11.3%
Cc1c(C(=O)c2cccc([N+](=O)[O-])c2)c2ccccn2c1CCC#N -34.5%
CCC(C)(C)NC(=O)C(c1cccc(OC)c1OC)N(CC(C)C)C(=O)CCC(=O)Nc1cc(C)on1 (stereo unspecified) 1.27%
O=C(Cn1cc2c(n1)CCCCC2)NCCN1CCOCC1 -8.14%
COc1ccccc1NC(=O)/C=C/C(N)=O 17.5%
O=C(O)c1ccc(-n2cccc2)cc1O 7.46%
CCCNS(=O)(=O)c1ccc2c(c1)CCCN2C(C)=O 9.08%
CCN(CC(=O)NCc1ccc(Cl)cc1)C(=O)CSc1ccccc1 -3.34%
O=C(CSc1ncnc2sccc12)NC1CCS(=O)(=O)C1 (stereo unspecified) 6.26%
O=C(CN1CCOCC1)Nc1cccc([N+](=O)[O-])c1 -3.87%
Cn1cc(CN2CCC(C(O)CCc3ccccc3)CC2)c(-c2ccccc2F)n1 (stereo unspecified) -11.7%
COc1ccc(OCC(=O)NNC(=O)C2CCC2)cc1 13.2%
COc1cccc(N2C(=O)CC(N3CCc4ccccc4C3)C2=O)c1 (stereo unspecified) -4.39%

inhibition, active:
Cc1nn(CC(=O)Nc2ccc(C#N)cc2)c(C)c1[N+](=O)[O-] 56.9%
COCCNC(=O)Cn1cc2c(n1)CCCCC2 54.5%
O=C(CN1CCC(NC(=O)Nc2ccccc2)CC1)Nc1cccc([N+](=O)[O-])c1 50.6%
CCOC(=O)c1ccc(N2C(=O)CC(N3CC(C)OC(C)C3)C2=O)cc1 (stereo unspecified) 108%
COc1ccccc1NC(=O)c1cc(Cl)nnc1Cl 50.6%
Cc1cc(C(=O)OCC(=O)NCc2ccco2)c(C)n1-c1ccccc1 64.6%
Cc1cnc(NC(=O)C2CCCC2)s1 92.5%
